# An excerpt weighted towards active compounds, which were near 21% of everything screened.
# ELG1 repair inh: blocks ELG1-dependent DNA repair in HEK293T cells; HEK293T ELG1-luciferase reporter, luminescence, 16 h; DNA damage induced by 5-fluorouridine; Potency, µM (series often up to 46.1 µM), for the others: top-dose activity change, negative = inhibition, usual class: inhibitors; hit rate 2.3% among 330,000; also: potency is read from the fitted curve at half-maximal effect; nearly all actives have a fitted effect of over 55% in size
#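 Quantitative HTS, concentration-response format. 2,000 cells/well co-treated with 5-fluorouridine and compound, 16 hr in 5% CO2 at 37 °C; ONE-Glo luminescence read after 30 min.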
# TDP1 cell noCPT: qHTS for Inhibitors of human tyrosyl-DNA phosphodiesterase 1 (TDP1): qHTS in cells in absence of CPT; hit rate 15% among 420,000; DT40 Tdp1-/- hTDP1 cells, no CPT, ATP luminescence, 48 h; Potency, µM (doses to about 46.2 µM), inactives show at the highest dose activity change, negative = growth inhibition, most hits filed as inhibitors; also: potency is read from the fitted curve at half-maximal effect; nearly all actives have a fitted effect of over 55% in size
#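 Chicken DT40 Tdp1-/- cells stably complemented with human TDP1 were seeded at 400 cells/well with DMSO in place of 20 nM camptothecin. After compound pinning, cells grew at least 48 hr at 37 °C; viability read by CellTiter-Glo luminescence.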
# TDP1 cell CPT: DT40-hTDP1 cell growth loss with CPT | chicken DT40 Tdp1-/-;hTDP1 cells + 20 nM CPT, ATP luminescence, 48 h | Potency, µM (top dose mostly 46.2 µM), for the others: at the highest dose activity change, negative = growth inhibition, hits mostly inhibitors | hit rate 12% among 420,000 | AID 686979; also: potency is read from the fitted curve at half-maximal effect; nearly all actives have a fitted effect of over 55% in size
#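 Cell growth measured by CellTiter-Glo luminescence after a minimum 48 h, 37 C compound exposure with 20 nM CPT in Tdp1-knockout DT40 cells stably expressing hTDP1, seeded 400/well; qHTS titration format.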
# VP16 counter: inhibits Gal4-VP16 luciferase reporter, ROR gamma counter-screen; Drosophila S2 Gal4-VP16 UAS-luciferase, luminescence, 20 h; Potency, µM (top dose mostly 53.6 µM), for inactives: at the highest dose activity, negative = inhibition, most hits filed as inhibitors; hit rate 3.5% among 310,000;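 also: Gal4-VP16 expression switched on by copper sulfate through the metallothionein promoter; potency is read from the fitted curve at half-maximal effect; nearly all actives have a fitted effect of over 50% in size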
# IL-1B inflam inh: inhibitors of inflammasome signaling (IL-1 beta secretion). activity change, % at 57.5 µM. hit rate 4.7% among 360,000. THP-1 LPS/ATP IL-1B secretion, AlphaLISA, 16 h; stronger effect = lower value. AID 743279; in the data active = activity change below about -50%; inconclusive = mostly about -30% to -49%
#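 Secreted IL-1B measured by AlphaLISA bead assay after 16 h compound exposure of THP-1 cells; compounds (final up to 57.5 uM) added 1 h before LPS (250 ng/mL) and ATP (1.25 mM) stimulation; lower signal means less secretion.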
# RORgamma inh: ROR gamma (mouse) transcription inhibition | P51450 | hit rate 5.4% among 310,000 | Drosophila S2 Gal4-RORgamma UAS-luciferase reporter, 20 h | Potency, µM (doses to about 53.6 µM), for inactives: at the highest dose activity change, negative = inhibition, usual class: inhibitors; also: potency is read from the fitted curve at half-maximal effect; nearly all actives have a fitted effect of over 60% in size
# Target sequence (P51450 whole entry, looked up, the tested form may be a part): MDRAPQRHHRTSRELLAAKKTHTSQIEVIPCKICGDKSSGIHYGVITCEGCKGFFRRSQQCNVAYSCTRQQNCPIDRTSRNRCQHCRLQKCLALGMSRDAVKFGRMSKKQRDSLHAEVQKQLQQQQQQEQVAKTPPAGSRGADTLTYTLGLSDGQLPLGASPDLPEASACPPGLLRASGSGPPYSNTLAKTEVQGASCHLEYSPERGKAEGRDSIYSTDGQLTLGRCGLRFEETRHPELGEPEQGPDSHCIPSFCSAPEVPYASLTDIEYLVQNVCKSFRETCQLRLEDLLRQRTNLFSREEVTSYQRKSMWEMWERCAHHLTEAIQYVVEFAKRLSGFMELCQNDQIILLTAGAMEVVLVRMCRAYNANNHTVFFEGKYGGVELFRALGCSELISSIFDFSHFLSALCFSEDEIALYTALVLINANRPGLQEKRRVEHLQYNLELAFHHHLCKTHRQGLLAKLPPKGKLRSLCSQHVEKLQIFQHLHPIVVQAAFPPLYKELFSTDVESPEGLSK
#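 In this cell-based reporter format, copper sulfate (700 uM final) drives Gal4–ROR gamma fusion expression from a metallothionein promoter in Drosophila Schneider cells; compounds preincubated 1 hr, reporter read after 20 hr at ambient temperature.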
# The depositor's hits bear a star; u = inconclusive; x = no result given; [ ] = dose if it differs, or a comment. Unless noted, calls follow the shape of the dose curve; as a rule, active = well fitted curve in the direction sought with a large enough effect; inconclusive = small, poorly fitted or top-dose-only effect, or another doubt; inactive = no such curve, though single readings can be large; an effect the other way counts as inactive or inconclusive. % is scaled to controls: 0 for no effect and ±100 for the full control effect.
SMILES,ELG1 repair inh,TDP1 cell noCPT,TDP1 cell CPT,VP16 counter,IL-1B inflam inh,RORgamma inh
CCC(C)Sc1ccc([C@H]2N[C@@](C)(C(=O)OC)[C@H]3C(=O)N(C)C(=O)[C@@H]23)cc1OC (stereo partly specified),16.3%,u,-35.1%,x,17.2,x
CN(CC(=O)Nc1ccc(Cl)c(C(F)(F)F)c1)C(=O)C1CSC2(C)CCC(=O)N12 (stereo unspecified),4.9%,18.4µM*,u,x,-2.6,x
COc1ccc(CCNC(=O)c2cnc3sc(N4CCC(C)CC4)nn3c2=O)cc1OC,x,3.66µM*,2.59µM*,x,x,x
CN(Cc1ccccc1)C(=O)Cn1nnc(-c2ccccc2)c1COc1ccc2ccccc2c1,x,18.4µM*,23.1µM*,x,-6.6,x
CC(C)CN(C(=O)CN(C)CC(=O)Nc1ccc(Cl)c(C(F)(F)F)c1)c1c(N)n(CC(C)C)c(=O)[nH]c1=O,-18.7%,18.4µM*,u,x,-65.8*,x
CCCCNc1c(-c2ccc(OC)c(Sc3ccc(OC)cc3)c2)nc2ccccn12,u,9.2µM*,4.11µM*,x,-104.2*,x
COc1ccc2c(CC(=O)Nc3nccs3)coc2c1,u,-17.8%,-4.4%,-9.1%,-20.3,26.1%
CCc1nc2c(OCCc3cccc(OC)c3)cccn2c1N(C=O)Cc1ccc(OC)cc1,x,u,18.4µM*,x,-12.5,x
Cc1ccc(CCNC(=O)c2cc3sccc3n2Cc2ccc(Cl)cc2)cc1,x,-7.6%,-16.1%,x,x,x
CC(CCC(=O)O)C1CCC2C3CC[C@H]4CC(O)CC[C@@]4(C)C3C=C[C@]12C (stereo partly specified),x,u,u,-26.3%,x,-36.7%
CCc1nc2c(OCC(=O)c3ccc(Cl)cc3Cl)cccn2c1N(C=O)Cc1ccccc1,x,u,20.6µM*,x,-7.5,x
COc1cc(-c2nn3c(Cc4ccccc4)nnc3s2)cc(OC)c1OC,-23.3%,u,35.5µM*,-14.1%,-7.1,-7.0%
CCC(c1nnnn1-c1ccc2c(c1)OCCO2)N1CCN(C/C=C/c2ccccc2)CC1 (stereo unspecified),x,13µM*,u,x,-3.1,x
CCN(Cc1ccccc1)Cc1c(O)ccc2c(=O)c(-c3ccccc3Cl)coc12,x,-10.4%,0.0%,x,x,x
Cn1nnc(NC(=O)c2cccc([N+](=O)[O-])c2)n1,0.0%,-4.1%,-3.1%,-12.5%,0.0,-35.7%
O=C(COc1ccc([N+](=O)[O-])cc1)NCC1(N2CCOCC2)CCCCC1,x,u,-28.6%,x,x,x
COc1ccc(NS(=O)(=O)c2cc(NC(=O)c3cccc(OCc4c(C)noc4C)c3)ccc2OC)cc1,u,23.1µM*,u,0.5%,4.3,-9.1%
COc1ccccc1CNC(=O)c1cc(-c2ccccc2)nn1CC1CC(c2cccc([N+](=O)[O-])c2)=NO1 (stereo unspecified),x,14.6µM*,10.3µM*,x,22.7,x
Cc1ccc(-n2c(-c3c(-c4ccccc4)noc3C)n[nH]c2=S)cc1,-7.6%,-11.5%,-6.6%,10µM*,5.6,4.47µM*
Cc1onc(-c2c(Cl)cccc2Cl)c1C(=O)NC(=S)N1CCOCC1,-17.4%,u,u,0.708µM*,37.7,0.159µM*
COCCNC(=O)CCCn1c(=O)c2ccccc2n(Cc2ccccc2C#N)c1=O,-4.5%,14.6%,9.9%,-5.2%,34.5,-3.1%
Cc1cc(NC(=O)c2cnn(-c3ccccc3)c2-n2cccc2)ccc1Br,x,u,18.4µM*,x,x,x
COc1ccc(NC(=O)c2cccc3ccccc23)cc1OC,x,-7.7%,-13.2%,x,u,x
CCN(CC)C(=O)c1sc2c(c1C)c(=O)n(-c1ccc(C)c(C)c1)c(=O)n2CC(=O)Nc1ccc(F)cc1,x,u,-26.7%,x,x,x
O=C(Nc1ccncc1)c1cc(C2CCCCN2C(=O)CCCc2ccccc2)on1 (stereo unspecified),x,14.6µM*,16.4µM*,x,2.4,x
SMILES,ELG1 repair inh,TDP1 cell noCPT,TDP1 cell CPT,VP16 counter,IL-1B inflam inh,RORgamma inh
CCCCSc1ncnc2c1c(-c1ccccc1)cn2-c1cccc(F)c1,x,-8.1%,-9.8%,x,x,x
CCc1nc2c(OCc3ccccc3C)cccn2c1N(C)C(=O)C(C)C,x,16.4µM*,18.4µM*,x,114.2,x
Clc1ccc2c(SCC3CO3)c3ccccc3nc2c1 (stereo unspecified),x,1.16µM*,0.461µM*,x,u,x
CC(=O)Nc1ccc(NC(=O)c2cc(CN3CCCC3)on2)cc1,x,-18.0%,-0.7%,x,x,x
Nc1cc([N+](=O)[O-])ccc1Nc1ccccc1,-9.0%,6.51µM*,14.6µM*,2.9%,-102.8*,u
COc1ccc(CNC(=O)CN(Cc2ccccc2)S(=O)(=O)c2ccc(Cl)cc2)cc1,u,18.4µM*,u,-11.3%,-16.4,5.9%
CCCCC(=O)Nc1ccc2nc(SCC(=O)N3CCCC3)sc2c1,x,20.6µM*,u,x,x,x
COc1ccc2[nH]c(I)c(CCNC(C)=O)c2c1,x,3.8%,0.8%,-2.4%,x,22.7%
COC(=O)c1ccccc1NS(=O)(=O)c1cc2c3c(c1)CC(=O)N3CCC2,x,-25.3%,-26.6%,x,x,x
CCCOc1ccc(Nc2cc(C)nc(C)n2)cc1,x,u,23.1µM*,x,x,x
COCCn1c(=O)c(-c2ccccc2)nc2cnc(Oc3ccc(OC)cc3)nc21,x,-18.8%,u,-25.8%,x,u
CCCCc1ccc(-c2csc(/C(C#N)=C/c3ccco3)n2)cc1,2.9%,-4.8%,3.0%,-9.6%,-11.9,11.7%
CC1CCCC(NC(=O)c2ccc3snnc3c2)C1C (stereo unspecified),20.9%,u,u,14.1%,-2.7,18.0%
Cc1ccc(C)c(-c2csc(NC(=O)c3cnccn3)n2)c1,u,u,u,1.26µM*,-11.7,0.501µM*
O=C(NCCCN1CCOCC1)c1cc(Cl)ccc1OCc1ccccc1,0.2%,-19.2%,-18.8%,0.0%,0.0,-9.5%
Cc1cc(-c2nn(-c3ccccc3F)cc2CN2CCN(c3ccccn3)CC2)c(C)s1,-6.0%,11.6µM*,13µM*,-0.9%,u,16.2%
